# In the library only some 14% were active in any assay of this set; here they are far more common.
# HCMV antiviral: human cytomegalovirus inhibition | 410,000 compounds, 4.5% hits | AID 1259415 | activity change, negative = inhibition, % at 57.5 µM | HFF cells, HCMV-luciferase reporter, 72 h; hits give low values; in the data active means activity change below about -60%; inconclusive means no clear call, values can overlap the other calls; inactive means above about -39%
#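 After 16 h attachment at 37C, HFF cells received test compound and HCMV-luciferase (1 PFU/cell); reporter luminescence read 72 h later, data normalized against buffer-only and known inhibitor Salinomycin.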
# HCV inh: inhibitors of hepatitis C virus infection. Huh7.5.1 HCVcc-Cre infection, luciferase reporter, 44 h. Potency, µM (top dose mostly 41.8 µM), inactives show at the highest dose activity change, negative = inhibition, usual class: inhibitors. 340,000 compounds, 3.4% hits. AID 651820; further: potency means the concentration at half of the fitted maximal effect
#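 Reporter virus HCVcc-Cre (~0.5 moi) infects cells exposed to compound; seeding density 1,000 cells/well with 4 h settling beforehand. Luminescence, 15 sec read, taken 44 h post-infection following a 15 min RT substrate incubation.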
# Pf growth 48h: inhibits P. falciparum growth in the first generation, 48 h; P. falciparum luciferase growth in erythrocytes, 48 h; Potency, µM (highest dose often 28.7 µM), for the others: at the highest dose activity change, negative = inhibition, most hits filed as inhibitors; 310,000 compounds, 5.9% hits; AID 504832; further: potency means the concentration at half of the fitted maximal effect
#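 A one-generation exposure of luciferase-tagged malaria parasites in RPMI 1640/Albumax erythrocyte culture, 37 C and 5% CO2. Inhibition is inferred from decreased luminescence after adding detection reagent.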
# Lassa entry inh: blocks Lassa virus binding to or entry into cells. Lassa virus pseudotype entry inhibition, cell reporter. Potency, µM (series often up to 37.9 µM), without a hit: at the top dose activity change, negative = inhibition, hits mostly inhibitors. 300,000 compounds, 1.2% hits; calls by dose curve; tested in HEK293 cells; further: potency means the concentration at half of the fitted maximal effect; nearly all actives have a fitted effect of over 50% in size
# Pf growth 96h: P. falciparum growth inhibition at 96 hours; P. falciparum luciferase reporter growth, 96 h; Potency, µM (series often up to 28.7 µM), for inactives: at the highest dose activity change, negative = inhibition, most hits filed as inhibitors; 320,000 compounds, 6.9% hits; further: potency means the concentration at half of the fitted maximal effect
#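 Compounds incubated with erythrocytes infected by luciferase-expressing P. falciparum (2% hematocrit, 0.05% parasitemia final) for 96 hours, 37 C in 5% CO2. Growth inhibition scored as decreased luciferase luminescence.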
# MARV entry inh: blocks Marburg virus binding to or entry into cells; 300,000 compounds, 1.8% hits; Potency, µM (top dose mostly 37.8 µM), without a hit: at the top dose activity change, negative = inhibition, most hits filed as inhibitors; Marburg virus pseudotyped entry inhibition, cell reporter; calls by dose curve; tested in HEK293 cells; further: potency means the concentration at half of the fitted maximal effect
# The depositor's hits bear a star; ? = inconclusive; / = no result given; [ ] = remark or other dose. Unless noted, the call rests on the fitted dose curve; in most records, active means well fitted inhibition curve with a large enough effect; inconclusive means small, poorly fitted or top-dose-only effect, or another doubt; inactive means no such curve, though single readings can be large or run the other way. On the % scale 0 is the no-effect control and ±100 the full control effect.
SMILES,HCMV antiviral,HCV inh,Pf growth 48h,Lassa entry inh,Pf growth 96h,MARV entry inh
Nc1n[nH]c(-c2ccccc2)n1,13,16%,0%,4%,?,2%
COc1ccc(N(C(=O)c2ccco2)C(C(=O)NC2CCCC2)c2ccc(N(C)C)cc2)cc1OC (stereo not drawn),7,15%,13µM*,0%,101%,7%
CC(=NCC1CCCO1)c1c(O)n(C)c(=O)n(C)c1=O (stereo not drawn),-15,13%,3%,8%,15µM*,2%
Cc1cccc(C(=O)OC(C)C(=O)Nc2ccc(S(=O)(=O)Nc3ncccn3)cc2)c1C (stereo not drawn),-20,1%,-2%,/,3%,/
CC(=O)Oc1ccc(C)cc1,/,/,-13%,/,-15%,/
CCCNC(=O)c1cc(C2CCCN(C(=O)C3CC3)C2)on1 (stereo not drawn),32,/,/,/,/,/
Cc1nc2c([nH]c3ccc(Br)cc32)s1,?,10µM*,33%,19%[14.3 µM],?,11%
COc1ccc(OC)c(N2CC(O)=C(c3nc4ccccc4s3)C2=N)c1,-9,25µM*,?,?,?,?
COCC(=O)N(Cc1cc2cc(C)ccc2[nH]c1=O)c1cccc(C)c1C,10,-7%,-21%,5%[46.1 µM],318%,?
CCN(CC)S(=O)(=O)c1ccc(N2CCCC2)c(NC(=O)C2=NN(c3ccccc3)C(=O)CC2)c1,?,-25%,10µM*,/,15µM*,/
CCCCN1CCCC1C(=O)Nc1c(C)cc(C)cc1C (stereo not drawn),/,/,-25%,/,2.6µM*,/
Cc1cccc(OCCNC(=O)CCc2ccccc2)c1,11,14%,/,/,/,/
C=CCn1c(P(=O)(O)c2ccccc2)nc2ccccc21,34,4%,99%,23%,?,15%
Cc1cc2occ(CC(=O)NCc3cccs3)c2cc1C(C)C,23,-23%,-26%,-13%,?,?
COc1ccccc1-c1cc2nc(-c3ccccc3)cc(N3CCN(C(=O)c4ccoc4)CC3)n2n1,-103*,/,/,/,/,/
Cc1cc(C)c(S(=O)(=O)Oc2ccccc2[N+](=O)[O-])c(C)c1,?,10µM*,/,3.2µM*,/,?
CC(C)C[C@@H](CO)N(Cc1ccccc1)S(=O)(=O)N(Cc1ccccc1)[C@@H](CO)CC(C)C,/,-7%,7.4µM*,/,2.6µM*,/
COc1ccc2c(c1)[C@@]13CCC=C[C@H]1[C@@H](C2)NCC3,28,-8%,12µM*,/,-6%,/
CCC(Sc1nncn2c1cc1sccc12)C(=O)Nc1cccc(OC)c1 (stereo not drawn),-40,/,/,?,/,/
Cc1ccc(-c2nnc(Nc3ccccc3)c3ccccc23)cc1S(=O)(=O)NCC1CCCO1 (stereo not drawn),?,?,4.1µM*,?,?,?
CCC(=O)C1=C(c2ccc(Cl)cc2)N(C(=O)CC)n2c(C)nnc2S1,-99*,/,/,0%[46.1 µM],/,/
O=C(OCC1CCCO1)c1ccc2c(c1)N(Cc1c(F)cccc1Cl)C(=O)c1ccccc1S2(=O)=O (stereo not drawn),-6,/,/,-4%[46.1 µM],/,/
Cc1c(C)n(CC(O)CSc2ccccc2)c2ccccc12 (stereo not drawn),-10,/,/,/,/,/
CC(C)c1ccc(NC(=O)C2C3C=CC4(O3)C2C(=O)N(CCCN2CCCCC2)C4C(=O)NC2CCCCC2)cc1 (stereo not drawn),-77*,-14%,?,/,-15%,3%[46.1 µM]
CCc1ccccc1NC(=O)NC(CC)Cn1nnc2ccccc2c1=O (stereo not drawn),33,/,/,?,/,17%[46.1 µM]
COc1ccc(CC(=O)Nc2nc(-c3cc(OC)ccc3OC)cs2)cc1,-23,13µM*,13%,?,?,?
Cc1ccccc1Nc1nc(N)nc(COC(=O)c2cccc(S(=O)(=O)NCc3ccccc3)c2)n1,-1,-21%,?,?,13µM*,?
CN(C(=O)c1ccccc1C(=O)OCC(=O)Nc1cccc(Br)c1)c1ccccc1,-18,?,?,/,?,/
CCNS(=O)(=O)c1ccc2c(c1)n(C)c(=O)n2C,63,3%,-5%,?,/,28%
